Source: PubChem BioAssay
In the library only some 19% were active in any assay of this set; here they are far more common.
TDP1 cell CPT = growth inhibition of DT40 Tdp1-/-;hTDP1 cells with camptothecin (screen for TDP1 inhibitors). Potency, µM (top dose mostly 46.2 µM), for the others: at the highest dose activity change, negative = growth inhibition, actives largely listed as inhibitors. chicken DT40 Tdp1-/-;hTDP1 cells + 20 nM CPT, ATP luminescence, 48 h. AID 686979. 420,000 tested, 12% active; further: potency means the concentration at half of the fitted maximal effect; nearly all actives have a fitted effect of over 55% in size
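Chicken DT40 Tdp1-/- cells stably complemented with human TDP1 were seeded at 400 cells/well in medium containing 20 nM camptothecin, exposed to pin-transferred compounds, and grown at 37 °C for at least 48 hr. Viability was read as ATP luminescence.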
IL-1B inflam inh = inhibitors of inflammasome signaling (IL-1 beta secretion). AID 743279. activity change, % at 57.5 µM. THP-1 LPS/ATP IL-1B secretion, AlphaLISA, 16 h; stronger effect = lower value. 360,000 tested, 4.7% active; in the data active means activity change below about -50%; inconclusive means mostly about -30% to -49%
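THP-1 cells pretreated 1 hr with compounds (up to 57.5 uM final), then stimulated with LPS (250 ng/mL final) plus ATP (1.25 mM final); secreted IL-1B measured by AlphaLISA after 16 hr, decreased signal indicating inhibition.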
HT1080NT lethal = kills 2HG-producing HT-1080-NT fibrosarcoma cells; HT-1080-NT fibrosarcoma viability, CellTiter-Glo ATP luminescence, 48 h; Potency, µM (titrated, usually from 46.1 µM), for the others: at the highest dose activity, negative = less viability, most hits filed as cytotoxic; 360,000 tested, 1.6% active; AID 686970;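 further: NT is the 2HG producing partner of a matched IDH1 knockdown line; potency means the concentration at half of the fitted maximal effect; 0% = DMSO-treated cells and -100% = media-only wells without cells; nearly all actives have a fitted effect of over 55% in size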
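750 cells/well, RPMI + 5% FBS; 2 h settle, compound pin-transfer, 48 h at 37 degrees C. CellTiter-Glo 10 min RT, luminescence. Normalized to DMSO and media-only wells.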
TDP1 cell noCPT = qHTS for Inhibitors of human tyrosyl-DNA phosphodiesterase 1 (TDP1): qHTS in cells in absence of CPT. DT40 Tdp1-/- hTDP1 cells, no CPT, ATP luminescence, 48 h. Potency, µM (highest dose often 46.2 µM), inactives show at the highest dose activity change, negative = growth inhibition, usual class: inhibitors. 420,000 tested, 15% active. AID 686978, 2013; further: potency means the concentration at half of the fitted maximal effect; nearly all actives have a fitted effect of over 55% in size
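Growth kinetics read by CellTiter-Glo luminescence after ≥48 hr at 37 °C. Cells: DT40 Tdp1-/- stably carrying human TDP1, 400 per well, compound exposure in the absence of CPT (DMSO vehicle).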
ELG1 repair inh = ELG1-dependent DNA repair inhibition. HEK293T ELG1-luciferase reporter, luminescence, 16 h; DNA damage induced by 5-fluorouridine. Potency, µM (doses to about 46.1 µM), for inactives: at the highest dose activity change, negative = inhibition, hits mostly inhibitors. 330,000 tested, 2.3% active. AID 504467; further: potency means the concentration at half of the fitted maximal effect; nearly all actives have a fitted effect of over 55% in size
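Step one: seed 2,000 cells per well. Step two: pin-transfer compound or DMSO alongside 5-fluorouridine. Step three: incubate 16 hr, 37 °C, 5% CO2. Step four: add ONE-Glo, wait 30 min, read luminescence.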
HT1080 IDH1KD tx = kills HT-1080 cells with IDH1 knockdown; HT-1080 IDH1 knockdown viability, ATP luminescence, 48 h; Potency, µM (top dose mostly 46.1 µM), for inactives: top-dose activity, negative = toxicity, hits mostly cytotoxic; 360,000 tested, 2% active; AID 686971;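 further: potency means the concentration at half of the fitted maximal effect; 0% = DMSO wells and -100% = cell-free medium wells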
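IDH1KD HT-1080 cells, 750/well, RPMI + 5% FBS; compound pinned after 2 h settling; 48 h, 37 °C; CellTiter-Glo luminescence; % activity normalised to DMSO and no-cell wells; curves fitted, classed by r2 and efficacy.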
Starred values were filed as active, the others as inactive. Unless noted, the call rests on the fitted dose curve; in most records, active means well fitted curve in the direction sought with a large enough effect; inconclusive means small, poorly fitted or top-dose-only effect, or another doubt; inactive means no such curve, though single readings can be large; an effect the other way counts as inactive or inconclusive. Unless noted, on the % scale 0 is the no-effect control and ±100 the full control effect.

Screening Cc1nc2nc(-c3ccc(Cl)cc3Cl)nn2c(C)c1CCC(=O)Nc1ccc(F)cc1 returned TDP1 cell CPT 0.6% and TDP1 cell noCPT -0.2%.
Screening Cc1c(Cl)cccc1NC(=S)NNc1ncc(C(F)(F)F)cc1Cl returned TDP1 cell CPT inconclusive, IL-1B inflam inh -69.3*, HT1080NT lethal inconclusive, TDP1 cell noCPT inconclusive, ELG1 repair inh inconclusive and HT1080 IDH1KD tx inconclusive.
Screening COc1ccc(C(C(=O)NC2CCCC2)N(C(=O)c2ccoc2C)c2cc(C)cc(C)c2)cc1 (stereo unspecified) returned TDP1 cell CPT 25.9µM*, IL-1B inflam inh inconclusive, HT1080NT lethal -17.0%, TDP1 cell noCPT 29.1µM*, ELG1 repair inh -10.6% and HT1080 IDH1KD tx -29.9%.
CN(Cc1nc2ccccc2c(=O)[nH]1)Cc1nc2ccsc2c(=O)[nH]1 was read as TDP1 cell CPT 0.517µM*, IL-1B inflam inh 30.1, HT1080NT lethal 0.2%, TDP1 cell noCPT 0.92µM*, ELG1 repair inh inconclusive and HT1080 IDH1KD tx 1.6%.
`COc1cc(=O)n2c(c1C(=O)NCc1ccco1)CCN(Cc1ccc3nsnc3c1)CC2` gave TDP1 cell CPT -8.8% and TDP1 cell noCPT -9.7%.
COc1cccc(/C=N/NC(=O)c2ccccc2N(Cc2ccccc2)S(=O)(=O)c2ccccc2)c1OC was read as TDP1 cell CPT 23.1µM*, IL-1B inflam inh -5.0, HT1080NT lethal -1.6%, TDP1 cell noCPT 18.4µM*, ELG1 repair inh inconclusive and HT1080 IDH1KD tx -8.8%.
`CCOc1ccc(CCNC(=O)c2nn(-c3ccc(OC)c(Cl)c3)c(=O)c3c2c2ccccc2n3C)cc1OCC` gave TDP1 cell CPT -22.0% and TDP1 cell noCPT inconclusive.
Screening Cc1ccc(Nc2c(-c3c[nH]c4ccccc34)nc3cc(C)ccn23)cc1 returned TDP1 cell CPT 23.1µM* and TDP1 cell noCPT 23.1µM*.
Screening COCCN1C(=O)c2ccccc2C1c1nc2ccccc2[nH]1 (stereo unspecified) returned TDP1 cell CPT 4.8%, IL-1B inflam inh 21.1, HT1080NT lethal 27.5%, TDP1 cell noCPT 10.1% and HT1080 IDH1KD tx 20.8%.
C=C1CCC[C@]2(C)C[C@H]3OC(=O)C(CN(C)CC(OC)OC)[C@H]3CC12 (stereo partly specified) was read as TDP1 cell CPT inconclusive, IL-1B inflam inh -91.6*, HT1080NT lethal -2.0%, TDP1 cell noCPT inconclusive, ELG1 repair inh 0.0% and HT1080 IDH1KD tx inconclusive.
`O=C(O)CCCC(=O)N1CCN(c2nc(-c3ccccc3Cl)c3cc(Br)ccc3n2)CC1` gave TDP1 cell CPT -25.9%, IL-1B inflam inh 11.9, HT1080NT lethal -16.3%, TDP1 cell noCPT inconclusive, ELG1 repair inh -0.9% and HT1080 IDH1KD tx inconclusive.
`Cc1ccc(C(=O)Nc2ccc(C(=O)N/N=C/c3c[nH]c4ccccc34)cc2)cc1` gave TDP1 cell CPT inconclusive, IL-1B inflam inh -16.2, HT1080NT lethal -24.0%, TDP1 cell noCPT inconclusive, ELG1 repair inh inconclusive and HT1080 IDH1KD tx inconclusive.
N#Cc1cnn(-c2ccc([N+](=O)[O-])cc2[N+](=O)[O-])c1N was read as TDP1 cell CPT 13µM*, IL-1B inflam inh 33.6, HT1080NT lethal -2.3%, TDP1 cell noCPT 18.4µM* and HT1080 IDH1KD tx -28.6%.
Screening Cc1ccc2nc(-c3ccccc3)cc(C(=O)N(C)CC(=O)Nc3ccccc3Br)c2c1 returned TDP1 cell CPT inconclusive, IL-1B inflam inh inconclusive, HT1080NT lethal inconclusive, TDP1 cell noCPT 25.9µM*, ELG1 repair inh inconclusive and HT1080 IDH1KD tx inconclusive.
For C#CCOCCOCCOCCNc1nc(N2CCN(C(=O)CCCCCCCCCCNC(=O)[C@H]([C@@H](C)CC)n3cc(CCCCN=C(N)N)nn3)CC2)nc(N2CCN(C(=O)CCCCCCCCCCNC(=O)[C@H](CCCCN)n3cc(C)nn3)CC2)n1 the results were TDP1 cell CPT 23.1µM*, IL-1B inflam inh -111.8*, HT1080NT lethal inconclusive, TDP1 cell noCPT 8.2µM*, ELG1 repair inh inconclusive and HT1080 IDH1KD tx inconclusive.
`CC(=O)Nc1ccc2nc(SCC(=O)NCCOc3ccccc3)sc2c1` gave TDP1 cell CPT 14.6µM*, IL-1B inflam inh 10.4, HT1080NT lethal 1.5%, TDP1 cell noCPT 14.6µM*, ELG1 repair inh -23.9% and HT1080 IDH1KD tx -0.8%.
CCn1ncc(CN2CCCC(C(=O)Nc3cccc(-c4cc5ccccc5[nH]4)c3)C2)c1C (stereo unspecified) was read as TDP1 cell CPT 20.6µM*, IL-1B inflam inh -93.6*, HT1080NT lethal inconclusive, TDP1 cell noCPT inconclusive, ELG1 repair inh -8.0% and HT1080 IDH1KD tx inconclusive.
Screening COc1ccc(C(=O)N(Cc2ccco2)Cc2ccccc2F)cc1Cl returned TDP1 cell CPT 20.6µM* and TDP1 cell noCPT 16.4µM*.
For Cc1nc([N+](=O)[O-])cn1CC(O)c1ccc2c(c1)OCCCO2 (stereo unspecified) the results were TDP1 cell CPT 0.5% and TDP1 cell noCPT -4.2%.
COc1ccc(N2CCN(c3ccc(-c4nc(-c5ccccc5)no4)cc3[N+](=O)[O-])CC2)cc1 was read as TDP1 cell CPT -29.9% and TDP1 cell noCPT inconclusive.
Screening CN(C)c1ccccc1C(=O)N1CCCC(Nc2ccc(F)cc2)C1 (stereo unspecified) returned TDP1 cell CPT -15.4%, IL-1B inflam inh 26.5, HT1080NT lethal -2.3%, TDP1 cell noCPT 3.0%, ELG1 repair inh -1.7% and HT1080 IDH1KD tx -3.3%.
Screening Cc1cccc(N2CCN(C(=O)c3cnn(-c4ccccc4Cl)c3C3CCN(C(=O)OC(C)(C)C)CC3)CC2C)c1 (stereo unspecified) returned TDP1 cell CPT inconclusive and TDP1 cell noCPT 13µM*.
Cc1nnc2c(N3CCN(C(=O)c4ccco4)CC3)nc3ccccc3n12 was read as TDP1 cell CPT inconclusive, IL-1B inflam inh 21.3, HT1080NT lethal -0.3%, TDP1 cell noCPT inconclusive, ELG1 repair inh 7.5% and HT1080 IDH1KD tx -0.5%.
`CC1=C(C(=O)N2CCCCCC2)CC(CC(=O)NCCCN(C)C)C(=O)N1Cc1ccccc1` (stereo unspecified) gave TDP1 cell CPT 5.3%, IL-1B inflam inh -18.7, HT1080NT lethal 7.8%, TDP1 cell noCPT 24.3% and HT1080 IDH1KD tx 23.5%.
